Reference: PubChem BioAssay AID1159580 (chemical genetic matrix, 2015)
Values joined by “and” are separate entries in the source; they are usually repeats but may differ in a detail not shown here. Equal entries are not always repeated. The campaign covered roughly 5,500 compounds. About 2,000 (36%) were called active. Not shown: some 18% with an inconclusive outcome. Rule as the data show it: active = normalized growth mostly below about 0.91 (no sharp cut-off); inconclusive = no clear call, values can overlap the other calls; inactive = mostly above about 0.92. Some of the results follow.

Experiment: chemical genetic growth profiling, strain panel (AID 1159580);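 also: tested at 20 µM; growth read once vehicle control cultures reached saturation at 30 °C; 1 = growth at the plate median or of vehicle wells; lower values mean less growth of the strain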
Conditions: S. cerevisiae deletion strains, growth OD

Measured: normalized growth

NC(N)=NS(=O)(=O)c1ccc(N)cc1
inactive: locus YAL021C, strain ccr4, hits give low values 0.976 | locus YAL026C, strain drs2, hits give low values 0.991 | locus YAL030W, strain snc1, hits give low values 0.979 | locus YBL061C, strain skt5, hits give low values 0.991 | locus YBR009C, strain hhf1, hits give low values 0.981 | locus YBR021W, strain FUR4, hits give low values 1.02 | locus YBR023C, strain chs3, hits give low values 0.981 | locus YBR171W, strain sec66, hits give low values 0.994 | locus YBR229C, strain ROT2, hits give low values 1.01 | locus YBR231C, strain swc5, hits give low values 0.993 | locus YBR279W, strain paf1, hits give low values 0.986 | locus YCL011C, strain gbp2, hits give low values 0.981 | locus YCL016C, strain dcc1, hits give low values 0.983 | locus YCL029C, strain bik1, hits give low values 1 | locus YCL061C, strain MRC1, hits give low values 1.01 | locus YCL069W, strain vba3, hits give low values 0.991 | locus YCR088W, strain abp1, hits give low values 0.992 | locus YDL005C, strain med2, hits give low values 0.987 | locus YDL035C, strain GPR1, hits give low values 1.02 | locus YDL040C, strain nat1, hits give low values 0.975 | locus YDL074C, strain BRE1, hits give low values 1.04 | locus YDL101C, strain DUN1, hits give low values 1.02 | locus YDL134C, strain PPH21, hits give low values 1.01 | locus YDL185W, strain tfp1, hits give low values 1 | locus YDL192W, strain arf1, hits give low values 0.996 | locus YDR001C, strain nth1, hits give low values 0.99 | locus YDR069C, strain doa4, hits give low values 0.986 | locus YDR101C, strain arx1, hits give low values 0.995 | locus YDR137W, strain rgp1, hits give low values 1.03 | locus YDR150W, strain NUM1, hits give low values 1.02 | locus YDR159W, strain sac3, hits give low values 0.992 | locus YDR162C, strain NBP2, hits give low values 1.01 | locus YDR195W, strain ref2 0.934 | locus YDR297W, strain sur2, hits give low values 0.984 | locus YDR318W, strain mcm21, hits give low values 0.998 | locus YDR334W, strain swr1, hits give low values 0.979 | locus YDR335W, strain msn5, hits give low values 0.992 | locus YDR388W, hits give low values 0.999 | locus YDR392W, strain spt3, hits give low values 0.99 | locus YDR502C, strain sam2, hits give low values 0.997 | locus YEL003W, strain gim4, hits give low values 0.99 | locus YEL037C, strain rad23, hits give low values 0.983 | locus YEL061C, strain CIN8 (second series), hits give low values 0.974 | locus YEL061C, strain CIN8, hits give low values 1.01 | locus YER015W, strain faa2, hits give low values 0.985 | locus YER016W, strain bim1, hits give low values 0.987 | locus YER110C, hits give low values 0.993 | locus YER111C, strain swi4, hits give low values 0.993 | locus YER155C, strain BEM2 (second series), hits give low values 0.987 | locus YER155C, strain BEM2, hits give low values 1.01 | locus YER167W, strain BCK2, hits give low values 1 | locus YFR010W, strain ubp6, hits give low values 0.99 | locus YGL078C, strain dbp3, hits give low values 0.987 | locus YGL086W, strain mad1, hits give low values 1.01 | locus YGL167C, strain pmr1, hits give low values 0.987 | locus YGL173C, strain kem1, hits give low values 0.988 | locus YGL227W, strain vid30, hits give low values 0.974 | locus YGL240W, strain doc1, hits give low values 0.997 | locus YGL248W, strain PDE1, hits give low values 1.03 | locus YGL253W, strain hxk2, hits give low values 0.986 | locus YGR078C, strain PAC10, hits give low values 1.04 | locus YGR135W, strain pre9, hits give low values 0.989 | locus YGR252W, strain gcn5, hits give low values 0.963 | locus YHR013C, strain ard1, hits give low values 0.961 | locus YHR027C, strain rpn1, hits give low values 0.976 | locus YHR030C, strain SLT2, hits give low values 1.01 and 0.978 | locus YHR079C, strain IRE1 (second series), hits give low values 0.99 | locus YHR079C, strain IRE1, hits give low values 0.97 | locus YHR094C, strain hxt1, hits give low values 0.988 | locus YHR129C, strain ARP1, hits give low values 1.02 | locus YHR142W, strain chs7, hits give low values 0.988 | locus YHR200W, strain rpn10, hits give low values 0.985 | locus YIL066C, strain RNR3, hits give low values 1.03 | locus YIL073C, strain SPO22, hits give low values 0.989 | locus YIL125W, strain kgd1, hits give low values 0.989 | locus YIR030C, strain dcg1, hits give low values 0.994 | locus YJL092W, strain hpr5, hits give low values 0.991 | locus YJL095W, strain BCK1 (second series), hits give low values 0.988 | locus YJL095W, strain BCK1, hits give low values 1.05 and 0.986 | locus YJL115W, strain asf1, hits give low values 0.966 | locus YJL129C, strain trk1, hits give low values 0.984 | locus YJL134W, strain LCB3, hits give low values 1 | locus YJL154C, strain vps35, hits give low values 0.986 | locus YJL164C, strain tpk1, hits give low values 0.984 | locus YJL166W, strain qcr8, hits give low values 0.98 | locus YJL168C, strain set2, hits give low values 0.996 | locus YJL187C, strain SWE1 (second series), hits give low values 1.03 | locus YJL187C, strain SWE1, hits give low values 0.989 | locus YJR043C, strain POL32, hits give low values 1.05
